Assay results as given in the supplement of paper PMC11732987, “Enantioselective OTUD7B fragment discovery through chemoproteomics screening and high-throughput optimisation” (Communications Chemistry, 2025).

Assays:
Assay in all cases: log2 ratio of Biotin-Ahx-Ub-VS probe labelling (fragment/DMSO); higher = less target engagement (more negative = stronger competition), active = hit call of the paper (q ≤ 0.05, log2 ratio ≤ -1)
Details in all cases: compound concentration: 200 uM; treatment time: 3 h
[1] = target: T1, OTUD6B (UniProt Q8N6M0)
T1 sequence (whole entry): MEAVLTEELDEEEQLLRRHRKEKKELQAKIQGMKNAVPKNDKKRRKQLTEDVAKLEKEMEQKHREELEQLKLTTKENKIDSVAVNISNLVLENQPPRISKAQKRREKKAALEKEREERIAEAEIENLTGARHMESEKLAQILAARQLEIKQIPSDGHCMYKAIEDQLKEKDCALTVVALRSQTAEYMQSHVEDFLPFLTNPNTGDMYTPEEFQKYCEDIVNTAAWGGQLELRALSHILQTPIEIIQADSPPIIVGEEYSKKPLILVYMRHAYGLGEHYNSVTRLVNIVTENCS
In short: (§1)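 Global-median-normalised Spectronaut label-free quantities were compared by unpaired t-test, and values are average log2 ratios of fragment over vehicle. Only proteins with ≥2 unique peptides were used. HEK293T lysate (495 µg per sample) was treated in triplicate with fragment at 200 µM or vehicle for 3 h and then with Biotin-Ahx-Ub-VS at 0.5 µM final for 1 h. Labelled DUBs were then NeutrAvidin-enriched, digested with LysC and trypsin, and run by diaPASEF LC-MS/MS.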

[2] = target: T2, OTUD7B (UniProt Q6GQQ9)
T2 sequence (whole entry): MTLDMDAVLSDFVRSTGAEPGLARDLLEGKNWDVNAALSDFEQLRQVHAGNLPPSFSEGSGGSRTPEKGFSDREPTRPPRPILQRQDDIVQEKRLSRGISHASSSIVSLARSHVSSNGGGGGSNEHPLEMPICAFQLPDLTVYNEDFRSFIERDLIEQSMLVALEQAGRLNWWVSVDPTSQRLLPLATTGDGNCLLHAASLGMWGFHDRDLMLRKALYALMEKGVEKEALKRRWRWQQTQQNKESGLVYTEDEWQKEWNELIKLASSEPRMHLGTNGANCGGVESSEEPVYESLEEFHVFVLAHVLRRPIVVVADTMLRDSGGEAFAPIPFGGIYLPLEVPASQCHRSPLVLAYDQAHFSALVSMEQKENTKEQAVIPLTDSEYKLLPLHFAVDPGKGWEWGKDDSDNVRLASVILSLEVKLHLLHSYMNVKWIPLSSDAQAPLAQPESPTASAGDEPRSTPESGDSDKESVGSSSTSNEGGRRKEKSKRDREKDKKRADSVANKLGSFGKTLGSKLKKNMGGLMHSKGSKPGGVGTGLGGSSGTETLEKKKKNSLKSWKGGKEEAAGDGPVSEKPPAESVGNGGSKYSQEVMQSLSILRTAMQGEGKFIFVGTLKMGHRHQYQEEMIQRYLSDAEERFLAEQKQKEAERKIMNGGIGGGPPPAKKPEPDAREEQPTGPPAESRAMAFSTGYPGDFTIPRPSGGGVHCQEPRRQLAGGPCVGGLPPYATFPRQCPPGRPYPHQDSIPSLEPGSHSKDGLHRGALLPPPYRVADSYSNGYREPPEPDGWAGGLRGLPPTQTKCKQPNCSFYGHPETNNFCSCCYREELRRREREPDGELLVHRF
In short: as §1

[3] = target: PRPF8 (UniProt Q6P2Q9)
In short: as §1

[4] = target: T3, PSMD7 (UniProt P51665)
T3 sequence (whole entry): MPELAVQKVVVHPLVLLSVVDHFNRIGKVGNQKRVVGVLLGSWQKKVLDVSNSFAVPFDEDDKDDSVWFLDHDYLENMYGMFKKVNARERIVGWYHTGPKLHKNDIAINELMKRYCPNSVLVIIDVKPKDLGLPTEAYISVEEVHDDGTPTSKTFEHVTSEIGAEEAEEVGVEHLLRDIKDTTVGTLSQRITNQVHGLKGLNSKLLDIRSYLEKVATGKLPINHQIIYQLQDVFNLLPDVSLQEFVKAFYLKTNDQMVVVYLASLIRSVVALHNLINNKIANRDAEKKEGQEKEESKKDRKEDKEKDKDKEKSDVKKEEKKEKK
In short: as §1

[5] = target: UCHL1 (UniProt P09936)
In short: as §1

[6] = target: T4, UCHL3 (UniProt P15374)
T4 sequence (whole entry): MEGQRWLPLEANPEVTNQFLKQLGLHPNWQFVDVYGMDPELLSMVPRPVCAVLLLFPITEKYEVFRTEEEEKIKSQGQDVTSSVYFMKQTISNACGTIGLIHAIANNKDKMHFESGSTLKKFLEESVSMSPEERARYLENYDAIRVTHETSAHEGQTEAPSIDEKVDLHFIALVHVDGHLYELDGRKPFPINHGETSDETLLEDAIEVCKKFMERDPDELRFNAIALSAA
In short: as §1

[7] = target: T5, UCHL5 (UniProt Q9Y5K5)
T5 sequence (whole entry): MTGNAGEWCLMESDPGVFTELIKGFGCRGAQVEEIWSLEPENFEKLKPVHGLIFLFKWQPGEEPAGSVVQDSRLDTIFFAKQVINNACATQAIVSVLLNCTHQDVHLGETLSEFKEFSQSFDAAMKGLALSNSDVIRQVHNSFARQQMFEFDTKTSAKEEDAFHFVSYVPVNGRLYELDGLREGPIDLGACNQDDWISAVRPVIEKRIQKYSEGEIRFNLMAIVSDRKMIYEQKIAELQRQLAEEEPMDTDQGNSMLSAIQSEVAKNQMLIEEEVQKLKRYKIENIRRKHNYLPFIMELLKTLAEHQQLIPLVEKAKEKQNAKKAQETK
In short: as §1

[8] = target: USP10 (UniProt Q14694)
In short: as §1

[9] = target: T6, USP15 (UniProt Q9Y4E8)
T6 sequence (whole entry): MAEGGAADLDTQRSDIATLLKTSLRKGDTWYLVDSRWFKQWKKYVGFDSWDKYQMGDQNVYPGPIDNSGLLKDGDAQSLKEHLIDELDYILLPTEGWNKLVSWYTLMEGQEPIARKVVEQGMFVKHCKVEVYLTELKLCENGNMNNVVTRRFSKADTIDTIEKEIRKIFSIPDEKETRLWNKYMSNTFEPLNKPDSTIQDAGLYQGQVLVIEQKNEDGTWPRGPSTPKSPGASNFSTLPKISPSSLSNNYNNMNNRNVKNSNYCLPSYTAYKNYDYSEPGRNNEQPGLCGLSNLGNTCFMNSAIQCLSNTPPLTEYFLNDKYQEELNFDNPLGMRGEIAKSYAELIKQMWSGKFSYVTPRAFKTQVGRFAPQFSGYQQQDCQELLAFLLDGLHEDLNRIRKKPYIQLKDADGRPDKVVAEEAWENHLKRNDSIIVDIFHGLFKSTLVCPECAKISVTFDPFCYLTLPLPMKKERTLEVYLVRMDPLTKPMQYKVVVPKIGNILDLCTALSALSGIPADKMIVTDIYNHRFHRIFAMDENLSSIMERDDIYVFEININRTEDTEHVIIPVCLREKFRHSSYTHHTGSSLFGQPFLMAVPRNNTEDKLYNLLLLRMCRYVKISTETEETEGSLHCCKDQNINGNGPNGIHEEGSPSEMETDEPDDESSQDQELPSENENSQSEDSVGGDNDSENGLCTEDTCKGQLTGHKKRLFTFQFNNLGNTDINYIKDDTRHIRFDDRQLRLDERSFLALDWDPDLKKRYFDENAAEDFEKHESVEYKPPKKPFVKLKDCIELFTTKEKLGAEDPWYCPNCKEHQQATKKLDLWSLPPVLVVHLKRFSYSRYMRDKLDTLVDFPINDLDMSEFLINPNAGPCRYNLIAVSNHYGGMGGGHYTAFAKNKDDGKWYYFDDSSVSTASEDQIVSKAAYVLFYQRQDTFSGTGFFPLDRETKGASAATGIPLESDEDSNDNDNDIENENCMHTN
In short: as §1

[10] = target: USP16 (UniProt Q9Y5T5)
In short: as §1

Measured: log2 ratio of Biotin-Ahx-Ub-VS probe labelling

Chain of USP10 (Q14694 whole entry): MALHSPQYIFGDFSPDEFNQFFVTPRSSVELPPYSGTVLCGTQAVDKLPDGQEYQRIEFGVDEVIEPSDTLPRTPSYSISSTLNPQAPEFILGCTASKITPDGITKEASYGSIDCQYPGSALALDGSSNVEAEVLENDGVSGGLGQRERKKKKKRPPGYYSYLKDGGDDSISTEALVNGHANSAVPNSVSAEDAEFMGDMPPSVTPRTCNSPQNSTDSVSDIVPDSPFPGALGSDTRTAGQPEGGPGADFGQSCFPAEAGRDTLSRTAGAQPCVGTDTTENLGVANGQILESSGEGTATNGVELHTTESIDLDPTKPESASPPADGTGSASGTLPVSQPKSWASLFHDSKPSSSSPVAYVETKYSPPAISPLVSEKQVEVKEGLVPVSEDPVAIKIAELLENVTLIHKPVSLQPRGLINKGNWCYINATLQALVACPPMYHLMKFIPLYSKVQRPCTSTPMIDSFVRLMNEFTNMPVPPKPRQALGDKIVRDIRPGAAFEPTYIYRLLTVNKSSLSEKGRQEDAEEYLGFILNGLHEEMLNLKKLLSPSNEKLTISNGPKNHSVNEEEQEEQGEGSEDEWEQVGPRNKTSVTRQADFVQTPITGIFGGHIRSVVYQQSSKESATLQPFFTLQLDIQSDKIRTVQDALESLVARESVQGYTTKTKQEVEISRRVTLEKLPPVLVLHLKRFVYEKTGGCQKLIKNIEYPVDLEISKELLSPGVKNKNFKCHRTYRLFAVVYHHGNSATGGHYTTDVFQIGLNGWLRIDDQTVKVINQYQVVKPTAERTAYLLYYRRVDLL
Chain of USP16 (Q9Y5T5 whole entry, looked up): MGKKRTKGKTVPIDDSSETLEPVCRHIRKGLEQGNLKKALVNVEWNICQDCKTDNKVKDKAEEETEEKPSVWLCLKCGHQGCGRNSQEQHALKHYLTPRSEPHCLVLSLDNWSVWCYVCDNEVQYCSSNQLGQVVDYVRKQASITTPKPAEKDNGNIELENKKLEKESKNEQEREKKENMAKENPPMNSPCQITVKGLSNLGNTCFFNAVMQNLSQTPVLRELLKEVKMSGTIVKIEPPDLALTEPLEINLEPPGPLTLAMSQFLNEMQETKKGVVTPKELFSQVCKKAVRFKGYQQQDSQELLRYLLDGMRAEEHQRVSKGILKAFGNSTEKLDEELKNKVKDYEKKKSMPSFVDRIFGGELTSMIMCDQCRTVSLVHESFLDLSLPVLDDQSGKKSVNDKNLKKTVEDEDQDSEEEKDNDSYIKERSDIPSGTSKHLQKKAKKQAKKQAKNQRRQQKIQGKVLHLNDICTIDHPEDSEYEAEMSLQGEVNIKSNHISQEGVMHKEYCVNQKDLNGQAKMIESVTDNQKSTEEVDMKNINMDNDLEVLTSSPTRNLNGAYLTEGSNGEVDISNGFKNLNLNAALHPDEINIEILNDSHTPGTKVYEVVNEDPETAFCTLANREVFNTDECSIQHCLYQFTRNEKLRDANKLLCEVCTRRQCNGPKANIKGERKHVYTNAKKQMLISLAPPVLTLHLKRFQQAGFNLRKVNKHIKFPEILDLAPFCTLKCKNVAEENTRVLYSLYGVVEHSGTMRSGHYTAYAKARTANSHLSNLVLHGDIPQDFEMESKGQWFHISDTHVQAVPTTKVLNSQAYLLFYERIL
Chain of UCHL1 (P09936 whole entry, looked up): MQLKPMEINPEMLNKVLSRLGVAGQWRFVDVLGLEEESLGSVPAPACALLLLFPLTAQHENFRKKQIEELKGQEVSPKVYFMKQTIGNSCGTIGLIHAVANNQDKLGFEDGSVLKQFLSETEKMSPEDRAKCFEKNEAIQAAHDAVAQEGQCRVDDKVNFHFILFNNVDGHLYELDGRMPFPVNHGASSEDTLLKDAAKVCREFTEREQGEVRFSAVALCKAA

O=C(CCl)N1CC=C(c2c[nH]c3ccccc23)CC1
active: [5] -1.12 | [9] -1.46
inactive: [1] -0.33 | [2] -0.605 | [3] 0.0222 | [4] 0.00731 | [6] 0.00279 | [7] -0.387 | [8] -0.299 | [10] 0.156
